# Screening results as filed in PubChem BioAssay.
# ALOX12 inh: inhibitors of human 12S-lipoxygenase ALOX12 | purified 12hLO, xylenol orange hydroperoxide absorbance | Potency, µM (top dose mostly 108 µM), for the others: at the highest dose activity change, negative = inhibition, actives largely listed as inhibitors | 580,000 compounds, 1.1% hits
# Target sequence (P18054 whole entry, looked up): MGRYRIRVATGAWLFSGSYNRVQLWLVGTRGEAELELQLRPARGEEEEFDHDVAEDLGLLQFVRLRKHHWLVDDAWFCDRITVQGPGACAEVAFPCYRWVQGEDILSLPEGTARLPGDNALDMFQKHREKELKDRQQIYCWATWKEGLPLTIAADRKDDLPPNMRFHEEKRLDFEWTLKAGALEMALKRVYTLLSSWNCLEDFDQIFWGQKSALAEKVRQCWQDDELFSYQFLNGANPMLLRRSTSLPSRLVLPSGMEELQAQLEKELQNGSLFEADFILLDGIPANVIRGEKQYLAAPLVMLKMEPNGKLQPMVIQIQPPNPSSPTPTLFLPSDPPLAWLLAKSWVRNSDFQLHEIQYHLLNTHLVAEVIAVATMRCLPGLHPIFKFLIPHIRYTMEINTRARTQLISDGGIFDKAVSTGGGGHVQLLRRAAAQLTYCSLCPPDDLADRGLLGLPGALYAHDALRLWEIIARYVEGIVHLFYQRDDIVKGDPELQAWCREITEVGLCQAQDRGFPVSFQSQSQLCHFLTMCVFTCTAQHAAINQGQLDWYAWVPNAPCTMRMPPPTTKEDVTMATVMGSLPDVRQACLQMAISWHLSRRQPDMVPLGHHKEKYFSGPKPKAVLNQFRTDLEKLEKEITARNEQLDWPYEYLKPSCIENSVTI
#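 Purified human 12hLO at 150 nM in 25 mM Hepes, 0.01% Triton X-100, pH 7.0, preincubated 15 min at room temperature with compound. Reaction started with 40 uM arachidonic acid, 30 min at room temperature. Hydroperoxide measured by Fe-xylenol orange, 573/405 nm absorbance ratio.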
# TDP1 cell noCPT: qHTS for Inhibitors of human tyrosyl-DNA phosphodiesterase 1 (TDP1): qHTS in cells in absence of CPT; DT40 Tdp1-/- hTDP1 cells, no CPT, ATP luminescence, 48 h; Potency, µM (top dose mostly 46.2 µM), inactives show at the highest dose activity change, negative = growth inhibition, most hits filed as inhibitors; 420,000 compounds, 15% hits; AID 686978, 2013; further: nearly all actives have a fitted effect of over 55% in size
#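 Chicken DT40 Tdp1-/- cells stably complemented with human TDP1 were seeded at 400 cells/well with DMSO in place of 20 nM camptothecin. After compound pinning, cells grew at least 48 hr at 37 °C; viability read by CellTiter-Glo luminescence.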
# TDP1 cell CPT: growth inhibition of DT40 Tdp1-/-;hTDP1 cells with camptothecin (screen for TDP1 inhibitors) | 420,000 compounds, 12% hits | Potency, µM (series often up to 46.2 µM), for inactives: at the top dose activity change, negative = growth inhibition, actives largely listed as inhibitors | AID 686979 | chicken DT40 Tdp1-/-;hTDP1 cells + 20 nM CPT, ATP luminescence, 48 h; further: nearly all actives have a fitted effect of over 55% in size
#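 Cell growth measured by CellTiter-Glo luminescence after a minimum 48 h, 37 C compound exposure with 20 nM CPT in Tdp1-knockout DT40 cells stably expressing hTDP1, seeded 400/well; qHTS titration format.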
# VP16 counter: inhibits Gal4-VP16 luciferase reporter, ROR gamma counter-screen; Drosophila S2 Gal4-VP16 UAS-luciferase, luminescence, 20 h; Potency, µM (doses to about 53.6 µM), for the others: top-dose activity, negative = inhibition, usual class: inhibitors; 310,000 compounds, 3.5% hits;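 further: Gal4-VP16 expression switched on by copper sulfate through the metallothionein promoter; nearly all actives have a fitted effect of over 50% in size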
# RORgamma inh: blocks mouse ROR gamma transcriptional activity; P51450; Drosophila S2 Gal4-RORgamma UAS-luciferase reporter, 20 h; Potency, µM (series often up to 53.6 µM), inactives show at the top dose activity change, negative = inhibition, most hits filed as inhibitors; 310,000 compounds, 5.4% hits; AID 2551; further: nearly all actives have a fitted effect of over 60% in size
#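 Compounds are pin-transferred onto Drosophila Schneider cells expressing a copper-inducible Gal4–ROR gamma transactivation domain fusion. After 1 hr, copper sulfate is added to 700 uM final; luciferase is read 20 hr later.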
# ELG1 DNA repair: blocks ELG1-dependent DNA repair in HEK293T cells; 330,000 compounds, 2.3% hits; HEK293T ELG1-luciferase reporter, luminescence, 16 h; DNA damage induced by 5-fluorouridine; AID 504467; Potency, µM (top dose mostly 46.1 µM), inactives show top-dose activity change, negative = inhibition, hits mostly inhibitors; further: nearly all actives have a fitted effect of over 55% in size
#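 HEK293T cells expressing luciferase-tagged ELG1 (2,000/well) received 5-Fluorouridine plus compound or DMSO for 16 hr at 37 °C. Luciferase was read by ONE-Glo luminescence after 30 min at room temperature.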
# An asterisk follows results filed as active; u = inconclusive; x = no result shown; ! = not active in a repeat; [ ] = dose if it differs, or a comment. Sampled rows, rich in hits. Any-hit rate of the full collection: about 15%. The call rests on the fitted dose curve; in most records, active means well fitted curve in the direction sought with a large enough effect; inconclusive means small, poorly fitted or top-dose-only effect, or another doubt; inactive means no such curve, though single readings can be large; an effect the other way counts as inactive or inconclusive. On the % scale 0 is the no-effect control and ±100 the full control effect; potency means the concentration at half of the fitted maximal effect.
SMILES,ALOX12 inh,TDP1 cell noCPT,TDP1 cell CPT,VP16 counter,RORgamma inh,ELG1 DNA repair
CCN1CCN(C(=O)C2CCN(Cc3nc(-c4cccc(Cl)c4)oc3C)CC2)CC1,u,16µM*,21µM*,-4%,-33%,5%
Cc1c(C)n(C)c2ccc(C(=O)NCCc3ccco3)cc12,u,16µM*,u,6%,-4%,2%
CCOC(=O)c1c(NC(=S)NC)sc2c1CC(C)(C)SC2,u,2%,9%,0.89µM*,0.4µM*,-5%
Cc1ccc(C)c(Nc2nnc(-c3ccc(C)c(S(=O)(=O)N4CCN(C)CC4)c3)c3ccccc23)c1,-24%,23µM*,u,x,x,x
CCOC(=O)c1oc2cc(OS(C)(=O)=O)ccc2c(=O)c1-c1ccc(OC)c(OC)c1,-16%,x,x,x,x,x
FC(F)(F)c1cccc(CNC(=S)Nc2ccccc2)c1,u,16µM*,u,-18%[10 µM],5.6µM*,5%
Cc1ccc(C)c(NC(=S)NCCSc2ccc(Cl)cc2)c1,28µM*,16µM*,21µM*,5µM*,2.5µM*,2%
Cc1cc(C)c(O)c(CN(C)Cc2cc(Cl)cc(Cl)c2O)c1,40µM*,16µM*,u,x,x,x
CC(=O)c1c(C(C)=O)c(C)n(C(c2ccccc2)c2ccccc2)c1C,6%,21µM*,u,-8%,3%,-14%
COc1ccc2c(c1)CC/C(=C\c1ccc(SC)cc1)C2=O,-51%,x,x,x,x,x
CCOc1ccc(OCC)c(NC(=O)CN2CCN(c3cccc(C)c3C)CC2)c1,u,23µM*,16µM*,-7%,32%,u
O=S(=O)(c1ccccc1)[C@@]1(c2ccccc2)C[C@@H]2ON=C(c3cccc(-c4ccccc4)c3)[C@@H]2C1,-2%,13µM*,u,x,x,-5%
Cc1ccc(N2C(=O)CC(Sc3ccccc3C(=O)O)C2=O)cc1 (configuration not stated),0%,15µM*,7.3µM*,u,-16%[10 µM],0%
CN(C)S(=O)(=O)c1ccc(C(=O)NCc2ccc3[nH]c4c(c3c2)CCCC4)cc1,-3%,u,u,-3%,u,-27%
CC(C)N1C(=O)C2(CCN(C(=O)c3ccc(Cl)cc3)C2)c2ccccc21 (configuration not stated),-1%[6.33 µM],x,x,x,x,x
O=C(c1ccc2c(c1)OCO2)N1CCN(c2ccc(F)cc2)CC1,-23%,-23%,-3%,10%,6%,19%
CCCNC(=O)NNC(=O)C(C)Oc1cccc(C(F)(F)F)c1 (configuration not stated),41%,x,x,x,x,x
CCOc1ccc(S(=O)(=O)c2c(C(=O)c3ccc(CC)cc3)cnc3ccc(C)cc23)cc1,-21%,23µM*,u,x,x,x
CCN(CC)C(=O)CC[C@@H]1CNC(=O)[C@@H]2C[C@H](NC(=O)c3ccc(N(C)C)cc3)CN12,15%[176 µM],x,x,x,x,x
COc1ccc(/C=C2\CCC(C3CCCC3)C2=O)cc1Cn1cccn1 (configuration not stated),-19%,u,18µM*,u,-13%,-21%
[O-]/C(=C(\C(=S)Nc1cccc2ccccc12)[n+]1ccccc1)c1cccs1,36%,-8%,6%,8%[10 µM],u,-7%
CNC(=O)NC(=O)C(C)Sc1ccccc1Cl (configuration not stated),-6%,x,x,x,x,x
CCc1nnc(SCC(=O)Nc2cc(Cl)ccc2C)n1-n1cccc1,30%,x,x,x,x,x
N/N=C(/C(=O)N1CCN(c2ccccn2)CC1)c1ccccc1I,10%,x,x,x,x,x
COc1ccc(Cl)cc1C(Nc1cccnc1)c1ccc2cccnc2c1O (configuration not stated),u,u,u,2.2µM*,1.1µM*,-11%
SMILES,ALOX12 inh,TDP1 cell noCPT,TDP1 cell CPT,VP16 counter,RORgamma inh,ELG1 DNA repair
CC(C)(C)C(=O)c1cn(CC(=O)NCc2ccc3c(c2)OCO3)c2ccccc12,-7%,23µM*,u,u,13%,-22%
Cc1sc2ncnc(N3CCC(C(=O)Nc4cc(S(C)(=O)=O)ccc4Cl)CC3)c2c1C,2%,18µM*,13µM*,x,x,u
O=C(CNC(=O)C1COc2ccccc2O1)N/N=C/c1ccc(O)cc1O (configuration not stated),-7%,6.5µM*,6.5µM*,-17%,13µM*,-19%
COc1ccc(Cl)cc1N1C(=O)CN(Cc2cc(OC)c(OC)c(OC)c2)C1=S,u,8.2µM*,15µM*,0%,-13%,u
Cc1cc(C)c2nc(NC(=O)c3ccco3)sc2c1,17%,u,-23%,10µM*,4.5µM*,u
COCC(=O)N1CCC2(CC1)CN(c1cccc(-c3ccccc3)c1)C2,-11%[57.4 µM],u,u,1%,9%,x
CCOC(=O)C1=C(C)N(C)C(=O)NC1c1cccc(Cl)c1Cl (configuration not stated),1%,x,x,x,x,x
Cc1ccccc1-c1cccc([C@@H]2C[C@H]3[C@H](CON3C)CN2Cc2cc(Cl)cc(Cl)c2)c1,7%,23µM*,u,x,x,x
COc1ccc(C(=O)N2CCC(N3Cc4cnc(C)n4C3=O)CC2)cc1,34%,x,x,x,x,x
CCOC(=O)C(=O)Nc1ccc(OCC(C)C)cc1,3%,x,x,x,x,x
O=C(/C=C/NNC(=O)c1ccc(Cl)cc1)c1ccccc1,u,u,u,u,11µM*,1%
CCc1noc(-c2ccn3c(CNC(=O)Cc4cccc(OC)c4)nnc3c2)n1,8%,x,x,x,x,x
C=CC[N+]1(CC#Cc2ccccc2)CCCC1,11%,u,u,-1%,4%,u
CC1(C)[C@H](Cc2cc(CC3CCCCC3)on2)C[C@@H]1NC(=O)c1ccccc1,0%[176 µM],x,x,x,x,x
O=C(CSc1ncnc2ccccc12)Nc1ccc(Cl)cc1Cl,8%,x,x,x,x,x
O=C(Nc1cccnc1)C1CCCN(c2ncnc3c2nc2n3CCCCC2)C1 (configuration not stated),6%,u,-30%,14%,31%,-9%
CCc1ccc(C(CNC(=O)c2nccnc2N)N(C)C)cc1 (configuration not stated),13%,x,x,x,x,x
Cc1ccc(S(=O)(=O)N2CCC(=O)N(CCOC(=O)Nc3cc(C)cc(C)c3)CC2)cc1,-13%,u,16µM*,-13%,37%,-24%
CCN1C(=O)c2ccccc2Sc2ccc(NC(=O)COc3ccc(Cl)cc3)cc21,-6%,18µM*,16µM*,x,x,x
CN(C)c1ccc(Cn2ccc3ccccc32)cc1,x,22µM*,-30%,x,x,x
